Experimental data taken from PubChem BioAssay (Tox21).
Where “and” joins values, the source holds several entries; their conditions need not be identical. Equal values may be shown once. Records with an inconclusive call do not appear. A structure can be active in one record and inactive in another. Calls of active or inactive are those of the source. The call rests on the fitted dose curve; in most records, active means well fitted inhibition curve with a large enough effect in the signal ratio in the repeat runs; inconclusive means weak or mixed curves, or effect the other way; inactive means flat fitted curve, though single readings scatter; the % refers to the signal ratio.

experiment: qHTS assay for small molecule disruptors of the mitochondrial membrane potential (AID 720635); settings: HepG2 mitochondrial membrane potential, Mito-MPS dye ratio; series mostly up to 83.2 µM; ratio activity, negative = MMP loss: at the top concentration
Source text: U.S. Tox21 Program National Center for Advancing Translational Sciences [NCATS] NIH Chemical Genomics Center [NCGC] U.S. Environmental Protection Agency [EPA] National Institutes of Environmental Health Sciences [NIEHS] National Toxicology Program [NTP] U.S. Food and Drug Administration [FDA] Tox21 Assay Overview: Mitochondrial membrane potential (MMP), one of the parameters for mitochondrial function, is generated by mitochondrial electron transport chain that creates an electrochemical gradient by a series of redox reactions. This gradient drives the synthesis of ATP, a crucial molecule for various cellular processes. Measuring MMP in living cells is commonly used to assess the effect of chemicals on mitochondrial function. […] The dye accumulates in the mitochondria of healthy cells as aggregates, with red fluorescence. The mitochondrial potential collapses and the dye can no longer accumulate in the mitochondria and remains in the cytoplasm in monomers, with green fluorescence.
Tox21 Assay Protocol Summary: 2,000 HepG2 cells in 5 uL/well were dispensed into black, clear-bottom 1536-well plates using a Multidrop Combi (Thermo Scientific) dispenser. The assay plates were incubated overnight at 37C to allow cells to attach to the wells, followed by the transfer of 23 nL compound or DMSO vehicle by a pin tool (Kalypsys). The plates were incubated for 1 hr at 37C and 5% CO2, followed by the addition of 5 uL of 2X Mito-MPS dye (BD Biosciences) into each well using Flying Reagent Dispenser (Aurora Discovery) and then following 30 min incubation at 37C. Fluorescence intensity (490nm excitation and 535nm emission for monomers; and 540nm excitation and 590nm emissions for aggregates) was measured using an Envision plate reader.
On the % scale 0 is the no-effect control and ±100 the full control effect; potency means the concentration at half of the fitted maximal effect.

Structure (SMILES) | Potency | ratio activity, negative = MMP loss
Nc1ccc(Cc2ccc(N)cc2)cc1 | inactive | 
CON(C)C(=O)Nc1ccc(Cl)c(Cl)c1 | 61.4 µM (active) and 43.3 µM (active) | 
COC(=O)NS(=O)(=O)c1ccc(N)cc1 |  | 15% [at 95.3 µM] (inactive)
c1ccc2c(c1)oc1ccccc12 |  | -14% [at 95.3 µM] (inactive)
CC(C)NC(=O)N1CC(=O)N(c2cc(Cl)cc(Cl)c2)C1=O | inactive | 
CCNc1nc(NC(C)(C)C)nc(SC)n1 | 27.3 µM (active) | 
CN(C)N=O |  | 10.4% (inactive)
O=[N+]([O-])c1ccccc1 |  | 11.6% [at 95.3 µM] (inactive)
C#CC(C)(C)NC(=O)c1cc(Cl)cc(Cl)c1 | inactive | 
COCCl |  | 15.1% [at 39.1 µM] (inactive)
COC(=O)NC(=S)Nc1ccccc1NC(=S)NC(=O)OC | inactive | 
CC1OC(C)OC(C)O1 (stereo not given) | inactive | 
COC(=O)c1ccccc1C(=O)OC | inactive | 
CC(C)(C)OOC(=O)c1ccccc1 | inactive | 
CNC(=O)Oc1ccccc1OC(C)C | inactive | 
O=c1ccc(=O)[nH][nH]1 | inactive | 
OC(O)C(Cl)(Cl)Cl |  | 13.9% (inactive)
Cc1[nH]c(=O)n(C(C)(C)C)c(=O)c1Cl | inactive | 
ClCCBr | inactive | 
Cc1cc(Cl)ccc1O | 42 µM (active) and 54.5 µM (active) | 

Structure (SMILES) | Potency | ratio activity, negative = MMP loss
[N-]=[N+]=[N-] | inactive | 
O=S(=O)(c1ccc(Cl)cc1)c1cc(Cl)c(Cl)cc1Cl | 12.2 µM (active) and 13.7 µM (active) | 
CCOP(OCC)OCC |  | 18.3% [at 95.3 µM] (inactive)
CC(=O)C=C(C)C | inactive | 
c1ccc(-c2ccccc2)cc1 |  | -10.8% [at 95.3 µM] (inactive)
CN=C=S |  | 6.69% [at 95.3 µM] (inactive)
O=C(O)c1ccccn1 |  | -24.5% (inactive)
CC(Br)C(=O)O (stereo not given) | inactive | 
CCN(CC)CCO |  | 11% [at 95.3 µM] (inactive)
CC(NC(C)(C)C)C(=O)c1cccc(Cl)c1 (stereo not given) |  | 14.8% (inactive)
O=NN1CCCC1 | inactive | 
Nc1ccc(Oc2ccc(N)cc2)cc1 | inactive | 
CCCCCOC(=O)c1ccccc1C(=O)OCCCCC |  | -7.89% (inactive)
CC(C)(Cl)Cl | inactive | 
c1cc2c3c(cccc3c1)CC2 |  | -10.5% (inactive)
CCOC(=O)c1ccccc1C(=O)OCC | inactive | 
Cc1ccc([N+](=O)[O-])cc1C | 47.7 µM (active) and inactive | 
CCCCN(CC)C(=O)SCCC | inactive | 
COC(=O)c1ccccc1N |  | 6.16% (inactive)
BrCCBr |  | 8.18% [at 95.3 µM] (inactive)
